Compounds with a hit are over-represented: about 2.8% of the library has one in this group of screens.
IDE cell activ = human IDE activators in live cells, primary screen, fluorescence polarization, HEK cells, FAbeta-B substrate | FAbeta-B cleavage; 0% vehicle, 100% cell-free pure enzyme wells | Insulin-degrading enzyme (Homo sapiens), P14735 | activation, % at 5.96 µM | 340,000 compounds, 0.073% hits;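 active means activation above the mean of all tested compounds plus 3 SD, set per screening campaign, cut at about 17% in these data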
PP5 primary = PP5 phosphatase inhibitors, primary screen, biochemical, fluorescence; Serine/threonine-protein phosphatase 5 (Homo sapiens), P53041; purified PP5c, OMFP substrate fluorescence; inhibition, % at 6.7 µM; 320,000 compounds, 0.18% hits; AID 1987, 2009;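 active means inhibition above the campaign's mean inhibition across all tested compounds plus 3 SD, cut at about 9.5% in these data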
SKKanGAS inh = S. pyogenes SKKanGAS growth inhibitors in kanamycin, primary screen, streptokinase expression inhibitor project, SKKanGAS strain, BacTiter-Glo luminescence | 6 h | inhibition, % at 7.5 µM | 300,000 compounds, 1.3% hits;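 active means mean replicate score, as percent of positive control median, at least 50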;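 further: strain carries kanamycin resistance gene driven by streptokinase promoter and grows in 40 µg/ml kanamycin; loss of luminescence reflects streptokinase promoter inhibition or plain growth inhibition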
IDE cell inh = human IDE inhibitors in live cells, primary screen, fluorescence polarization, HEK cells, FAbetaB substrate; Insulin-degrading enzyme (Homo sapiens), P14735; FAbetaB cleavage; inhibition, % at 5.59 µM; 320,000 compounds, 0.41% hits; AID 434962, 2010;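 active means percent inhibition above the average of all tested compounds plus 3 SD, set per screening campaign, cut at about 16% in these data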;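 further: IDE supplied by intact live HEK cells; FP after avidin binding of uncleaved biotin substrate so inhibition keeps polarization high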
Granule exo inh = LAMP-1 surface exposure blockers, TALL-104 cells – cell-based, flow cytometry, MLPCN library, primary screen | TALL-104 LAMP-1 surface exposure; cells stimulated with thapsigargin and PMA | inhibition, % at 10 µM | 360,000 compounds, 0.66% hits | AID 651702, 2012;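 active means inhibition above about 55%, limit read from the data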
PP1 counter = PP1-alpha phosphatase inhibitors, primary screen, counter-screen for PP5 inhibitor project, biochemical, fluorescence, OMFP substrate, single point; Serine/threonine-protein phosphatase PP1-alpha catalytic subunit (Homo sapiens), P62136; purified PP1alpha; 320,000 compounds, 0.9% hits; inhibition, % at 6.7 µM;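 active means inhibition above the mean inhibition of all tested compounds plus 3 SD, computed separately for each screening campaign, cut at about 15% in these data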
Target sequence (P62136 whole entry, looked up): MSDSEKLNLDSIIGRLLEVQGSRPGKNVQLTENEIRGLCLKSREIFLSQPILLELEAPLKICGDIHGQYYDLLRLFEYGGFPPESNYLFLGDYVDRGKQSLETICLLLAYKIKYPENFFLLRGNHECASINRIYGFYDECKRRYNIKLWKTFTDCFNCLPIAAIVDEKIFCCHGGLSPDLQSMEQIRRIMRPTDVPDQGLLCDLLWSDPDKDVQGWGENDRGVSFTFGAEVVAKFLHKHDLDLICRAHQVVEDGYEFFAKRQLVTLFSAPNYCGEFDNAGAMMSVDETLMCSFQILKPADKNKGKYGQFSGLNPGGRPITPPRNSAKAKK
A number is an active result; - = inactive; . = no result shown.

SMILES | IDE cell activ | PP5 primary | SKKanGAS inh | IDE cell inh | Granule exo inh | PP1 counter
CSc1nc(Oc2ccc3ccccc3c2)c2sccc2n1 | - | - | 54 | - | - | -
CCCCCCCCn1ccc(=N)cc1 | - | - | - | - | - | -
NC(=O)CC(NC(=O)Cc1ccc(Br)cc1)c1ccc(N2CCC(N3CCCC3)CC2)c([N+](=O)[O-])c1 (centres undefined) | - | - | - | - | - | -
Cc1sc(C(C2C(=O)CC(C)(C)CC2=O)C2C(=O)CC(C)(C)CC2=O)cc1[N+](=O)[O-] | - | - | - | - | 73 | -
Cc1ccc(Nc2nc(N/N=C/c3c[nH]c4ccccc34)nc(N3CCOCC3)n2)cc1 | - | - | - | - | 63 | -
Cc1ccc(-c2cn(S(=O)(=O)c3ccc(C)cc3)nc2N)cc1 | - | - | - | - | - | -
C/C(=N\Nc1ccc(Cl)c(C(=O)O)c1)c1ccc(Br)s1 | - | - | 58 | - | - | -
Cc1ccc2c(c1)C(c1ccccc1)N(C(=O)c1ccc(Br)cc1)CC(=O)N2 (centres undefined) | - | . | - | . | - | .
COCCOC(=O)c1c(C)nc(SCC(=O)Nc2ccc(C)cc2)c(C#N)c1-c1ccco1 | - | - | 67 | - | - | -
CCCN(CCC)CC(O)Cn1cc(/C=C/C(=O)c2ccccc2)c2ccccc21 (centres undefined) | - | . | - | . | 92 | .
CC(=O)OCC1=C(C(=O)O)N2C(=O)C(NC(=O)c3ccc(COc4cccc(Cl)c4Cl)o3)C2SC1 (centres undefined) | - | - | 72 | - | - | -
COc1cccc(CC(=O)NNC(=O)c2c(-c3ccccc3)noc2C)c1 | . | - | - | - | - | -
Cc1ccc(C(=O)N2CCCC2(C)C(=O)NCC(C)C)cc1F (centres undefined) | . | . | . | . | - | .
Cc1ccc(S(=O)(=O)NC(=O)C2(C)CCN2C(=O)C2CC2)cc1 (centres undefined) | . | . | . | . | - | .
Cc1cccc(NC(=O)CNC(=O)CSc2nc(N)cc(N)n2)c1C | - | . | . | . | - | .
CCCC(=O)N1CCN(c2ccc(NC(=O)c3sc4ccccc4c3Cl)cc2)CC1 | - | - | - | - | - | 16
Cc1ccc(C(=O)C2=C(O)C(=O)N(Cc3ccco3)C2c2ccc(N(C)C)cc2)o1 (centres undefined) | - | - | - | - | - | -
COC(=O)[C@@]12C[C@@H](CC(=O)N3CCCC3)C(=O)N(Cc3ccccc3)C1=CCC(C)(C)C2 | . | . | . | . | - | .
O=C(CCNC(=O)c1ccc([N+](=O)[O-])cc1)NC1CCCCCC1 | - | - | . | - | - | -
Cc1ccc(Nc2nc(N)nc(CN3CCN(Cc4ccc5c(c4)OCO5)CC3)n2)cc1Cl | - | - | - | - | - | -
CN(C)/C=C1\SC(=S)N(c2ccc(Br)cc2)C1=O | - | - | 54 | - | - | -
c1ccc(OCc2nc3c4c(ncn3n2)-c2ccccc2CC42CCCC2)cc1 | - | - | 52 | - | - | -
O=[N+]([O-])c1ccc(O)c(/C=N/Nc2ncnc3c2cnn3-c2ccccc2)c1 | - | . | 88 | . | - | .
CC1CCC(C(O)(C(=O)c2ccccc2)c2ccccc2)C(=O)C1 (centres undefined) | . | . | . | . | - | .
COc1ccccc1CNS(=O)(=O)c1cc(C(=O)NCC2CCCO2)c(Cl)cc1Cl (centres undefined) | - | . | . | - | - | .
SMILES | IDE cell activ | PP5 primary | SKKanGAS inh | IDE cell inh | Granule exo inh | PP1 counter
CCc1nc(N)nc(N)c1-c1ccc(Cl)cc1 | - | - | 70 | - | - | -
Cc1ccc(-c2nnc(NC(=O)c3ccco3)o2)c(C)c1 | - | - | 83.7 | - | - | -
O=C1/C(=C\c2ccc(O)c(O)c2)SC(=S)N1Cc1ccccc1 | - | . | - | . | - | .
CC(C)c1ccc(-n2cccc2/C=C2/C(=N)N3C=CSC3=NC2=O)cc1 | - | - | 94.1 | - | - | -
COc1ccc(NC(=O)C2CCN(S(=O)(=O)c3ccc4c(c3)CC(C)N4C(C)=O)CC2)cc1OC (centres undefined) | 77 | - | - | - | - | -
COc1cc(/C=N/Nc2nc3ccccc3[nH]2)ccc1O | - | - | - | - | - | -
CCCC(=O)NC(c1ccco1)c1cc(Cl)c2cccnc2c1O (centres undefined) | - | - | 71 | - | - | -
O=C1[C@@H]2[C@H](C(=O)N1CC(O)COCc1ccccc1)C1C=C[C@H]2C1 (some centres undefined) | - | . | . | . | - | .
CC1(C)CC(=O)C=C(c2ccc(-c3ccc4[nH]ccc4c3)cc2)C1=O | . | . | . | . | 70 | .
CCN(C(=O)C1CCCN1S(=O)(=O)c1ccc2c(c1)n(C)c(=O)c(=O)n2C)c1ccccc1 (centres undefined) | - | - | - | - | - | -
CCCCCCCCN1C(=O)[C@H](CC(=O)N2CCN(C(=O)c3ccco3)CC2)C[C@@]2(C(=O)OC)CC(C)(C)CC=C12 | . | . | . | . | - | .
COc1ccc(C2/C=C\CN(C(=O)c3ccccc3)CC(=O)N2Cc2ccc(F)cc2)cc1 (centres undefined) | - | . | 68 | - | - | .
CC(=O)Nc1cc2c(cc1C(=O)c1ccccc1)OCCO2 | 18 | - | - | - | - | -
Cc1onc(-c2ccccc2)c1C(=O)NNC(=O)c1ccccc1 | - | - | . | - | - | -
COC(=O)Cn1c(=NC(=O)c2nc3ccccc3s2)sc2cc(S(C)(=O)=O)ccc21 | . | - | - | - | . | -
C/C=C/c1cnc2c(c1)C(=O)N([C@H](C)CO)C[C@H](C)[C@@H](CN(C)C(=O)CN1CCOCC1)O2 | . | . | . | . | - | .
CC[C@@H](C)[C@H](CN[C@H](CNC)C(C)C)NC[C@@H](C)c1ccc(CC(C)C)cc1 | - | - | 64 | - | - | -
COc1ccc(C(=O)N2CCN(c3ccccn3)CC2)cc1[N+](=O)[O-] | - | - | - | - | - | -
CC1CCc2nc(NC(=O)Cc3cccs3)sc2C1 (centres undefined) | - | - | - | - | - | -
COc1ccc(C(=O)NNC(=S)NC(=O)C(C)(C)C)cc1 | - | - | 68 | - | - | -
COc1ccc(C)cc1NC(=O)CNC(c1ccccc1)c1ccc(C)cc1 (centres undefined) | - | - | - | - | - | -
COc1ccc(CCN2CC(C(=O)NCCc3ccccn3)CCC2=O)cc1 (centres undefined) | - | - | 50 | - | - | -
C#Cc1ccc([C@@H]2C=C(C(=O)OCC=C)O[C@H](OCc3ccc(CO)cc3)C2)cc1 | - | - | - | - | - | -
CC(C)c1cc(C(C)C)c(S(=O)(=O)N2c3ccccc3[C@@]3(Br)C[C@H]4C(=O)N[C@@H](Cc5ccccc5)C(=O)N4[C@@H]23)c(C(C)C)c1 | . | - | - | - | . | 15.6
Cc1nc(C)c(C(=O)OCC(=O)NCc2ccccc2)s1 | - | - | . | - | - | -
CCCn1c(NC(=O)c2ccc(Cl)c(S(=O)(=O)N3CCCC3)c2)nc2ccccc21 | - | - | 92 | - | - | -
COc1ccc(NC(=O)N(C)C[C@H]2Oc3c(NC(=O)c4nc5ccccc5s4)cccc3C(=O)N([C@@H](C)CO)C[C@H]2C)cc1 | - | . | . | - | - | .
CCCOc1ccc(NC(=O)C2CC(=O)N/C(=N/N=C(C)/C=C/c3ccc(N(C)C)cc3)S2)cc1 (centres undefined) | - | - | - | - | - | -

Screening data (PubChem BioAssay)
